Reference: PubChem BioAssay (EPA / NIEHS)
Where “and” joins values, the source holds several entries; their conditions need not be identical. Equal values may be shown once. Records with an inconclusive call do not appear. More than one record can exist for a structure, and the calls need not agree. Calls of active or inactive are those of the source. Rule for the calls: active = hit-call score of the fitted dose curve at least 0.9, where 1 is the maximum; inconclusive = response in the unintended direction; inactive = score below 0.9.

What follows are compounds tested against rat Acetylcholinesterase (AChE), Ache (gene 83817) (UniProt P37136) (assay: NVS_ENZ_rAChE: NovaScreen (NVS) Enzymatic Assay for rat Acetylcholinesterase (AChE) (AID 2283233)).
Chain of rat Acetylcholinesterase (AChE), Ache (gene 83817) (P37136 whole entry, looked up): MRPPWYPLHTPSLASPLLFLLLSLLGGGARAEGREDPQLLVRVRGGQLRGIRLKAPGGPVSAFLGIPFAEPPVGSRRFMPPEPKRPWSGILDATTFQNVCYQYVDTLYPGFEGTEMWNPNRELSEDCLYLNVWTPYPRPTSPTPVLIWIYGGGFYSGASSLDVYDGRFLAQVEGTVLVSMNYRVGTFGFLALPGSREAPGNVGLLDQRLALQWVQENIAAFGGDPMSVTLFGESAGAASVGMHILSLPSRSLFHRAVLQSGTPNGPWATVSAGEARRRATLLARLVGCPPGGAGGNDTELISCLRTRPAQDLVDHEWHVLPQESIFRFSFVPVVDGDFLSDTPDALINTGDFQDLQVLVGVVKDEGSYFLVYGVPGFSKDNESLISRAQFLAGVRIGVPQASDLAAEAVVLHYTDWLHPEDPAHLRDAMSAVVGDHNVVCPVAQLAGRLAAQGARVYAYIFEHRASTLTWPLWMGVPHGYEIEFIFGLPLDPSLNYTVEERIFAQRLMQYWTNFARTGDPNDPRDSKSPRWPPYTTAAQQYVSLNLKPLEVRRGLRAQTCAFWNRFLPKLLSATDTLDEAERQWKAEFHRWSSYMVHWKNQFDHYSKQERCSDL
Outline: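 Compounds first screened at 25 uM in duplicate, then those passing threshold tested in concentration series up to 50 uM, against AChE from rat brain membranes. Enzyme activity read by absorbance at 0.33 h; inhibition scored versus DMSO.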
`CNC(=O)Oc1ccccc1OC(C)C` was tested, and the AC50 was 5.05 µM (active).

Each compound was assayed against rat Constitutive Nitric Oxide Synthase (CNOS), Nos1 (gene 24598) (UniProt P29476) (assay: NVS_ENZ_rCNOS: NovaScreen (NVS) Enzymatic Assay for rat Constitutive Nitric Oxide Synthase (CNOS) (AID 2283236)).
Chain of rat Constitutive Nitric Oxide Synthase (CNOS), Nos1 (gene 24598) (P29476 whole entry, looked up): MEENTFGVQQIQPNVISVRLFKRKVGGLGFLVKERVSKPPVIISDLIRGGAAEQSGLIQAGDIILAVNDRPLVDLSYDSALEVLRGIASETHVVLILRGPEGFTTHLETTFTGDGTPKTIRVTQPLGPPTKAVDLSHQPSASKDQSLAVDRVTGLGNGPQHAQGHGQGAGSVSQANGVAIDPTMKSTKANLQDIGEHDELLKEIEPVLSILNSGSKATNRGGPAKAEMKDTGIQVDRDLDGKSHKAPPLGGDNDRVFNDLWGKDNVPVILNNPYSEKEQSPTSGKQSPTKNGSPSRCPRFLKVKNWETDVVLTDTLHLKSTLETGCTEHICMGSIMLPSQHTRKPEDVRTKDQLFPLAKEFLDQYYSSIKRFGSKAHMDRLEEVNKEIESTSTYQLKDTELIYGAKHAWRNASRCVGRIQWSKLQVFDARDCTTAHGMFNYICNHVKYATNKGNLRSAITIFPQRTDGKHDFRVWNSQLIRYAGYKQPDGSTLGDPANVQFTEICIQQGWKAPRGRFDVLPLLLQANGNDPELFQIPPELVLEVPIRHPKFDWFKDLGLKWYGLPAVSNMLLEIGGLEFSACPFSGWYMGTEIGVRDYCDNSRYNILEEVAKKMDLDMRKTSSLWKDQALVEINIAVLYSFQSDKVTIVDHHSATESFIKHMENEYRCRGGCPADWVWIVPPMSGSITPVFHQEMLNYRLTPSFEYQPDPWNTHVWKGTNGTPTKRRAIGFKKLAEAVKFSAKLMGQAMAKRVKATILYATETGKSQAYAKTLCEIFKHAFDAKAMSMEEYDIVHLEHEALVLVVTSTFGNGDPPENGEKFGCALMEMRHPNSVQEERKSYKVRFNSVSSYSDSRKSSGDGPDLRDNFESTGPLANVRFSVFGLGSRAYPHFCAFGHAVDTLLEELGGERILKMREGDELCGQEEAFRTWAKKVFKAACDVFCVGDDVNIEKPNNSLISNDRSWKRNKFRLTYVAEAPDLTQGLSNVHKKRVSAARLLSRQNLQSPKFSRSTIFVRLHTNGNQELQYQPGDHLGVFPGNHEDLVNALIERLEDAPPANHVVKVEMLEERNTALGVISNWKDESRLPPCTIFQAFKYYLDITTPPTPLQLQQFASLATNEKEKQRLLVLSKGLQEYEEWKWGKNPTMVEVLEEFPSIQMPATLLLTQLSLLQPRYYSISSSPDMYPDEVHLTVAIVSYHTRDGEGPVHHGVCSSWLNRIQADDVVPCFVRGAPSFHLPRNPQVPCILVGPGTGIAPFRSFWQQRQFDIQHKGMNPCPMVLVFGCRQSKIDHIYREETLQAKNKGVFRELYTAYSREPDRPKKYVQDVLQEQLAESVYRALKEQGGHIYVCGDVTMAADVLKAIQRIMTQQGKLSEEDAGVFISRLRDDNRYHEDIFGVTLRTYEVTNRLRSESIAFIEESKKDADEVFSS
Outline: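 Single 25 uM duplicate screen, then concentration series to 50 uM for chemicals meeting threshold. Rat brain membrane-derived CNOS activity detected radiometrically by filtration and scintillation counting, 1 h after compound addition; DMSO as baseline.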
With `Cc1cc(C)nc(NC(=O)NS(=O)(=O)c2ccccc2C(=O)OC2COC2)n1` the AC50 was 2.58 µM (active). In the case of `[2H]C1([2H])[n+]2ccccc2-c2cccc[n+]2C1([2H])[2H]`, the outcome is reported as “inactive”. `CCN(CC)C(=O)SCc1ccc(Cl)cc1` was tested, and the outcome was “inactive”. For `Cc1[nH]c(=O)n(C(C)(C)C)c(=O)c1Cl`, the outcome was “inactive”. In the case of `O=C1c2ccccc2C(=O)N1SC(Cl)(Cl)Cl`, the AC50 is reported as 2.25 µM (active). In the case of `COc1cc(OC)nc(NC(=O)NS(=O)(=O)c2cc(NC=O)ccc2C(=O)N(C)C)n1`, the outcome is reported as “inactive”. In the case of `CCCN(CCOc1c(Cl)cc(Cl)cc1Cl)C(=O)n1ccnc1`, the outcome is reported as “inactive”. In the case of `CNC(=O)Oc1ccccc1OC(C)C`, the outcome is reported as “inactive”.

What follows are compounds tested on rat Monoamine Oxidase, MAO-A, Peripheral (MAOAP), gene 29253 (assay: NVS_ENZ_rMAOAP: NovaScreen (NVS) Enzymatic Assay for rat Monoamine Oxidase, MAO-A, Peripheral (MAOAP) (AID 2283237)).
Method: (§1) NVS_ENZ_rMAOAP is a biochemical, single-readout assay that uses extracted gene-proteins from Rat liver mitochondrial membranes in a tissue-based cell-free assay. Measurements were taken 1.17 hours after chemical dosing in a 96-well plate.NVS_ENZ_rMAOAP is one of one assay component(s) measured or calculated from the NVS_ENZ_rMAOAP assay. It is designed to make measurements of enzyme activity, a form of enzyme reporter, as detected with scintillation counting signals by Lysate-based radiodetection technology.Data from the assay component NVS_ENZ_rMAOAP was analyzed into 1 assay endpoint. This assay endpoint, NVS_ENZ_rMAOAP, was analyzed in the positive analysis fitting direction relative to DMSO as the negative control and baseline of activity. Using a type of enzyme reporter, loss-of-signal activity can be used to understand changes in the enzymatic activity as they relate to the gene Maoa. Furthermore, this assay endpoint can be referred to as a primary readout, because this assay has produced multiple assay endpoints where this one serves a enzymatic activity function. To generalize the intended target to other relatable targets, this assay endpoint is annotated to the oxidoreductase intended target family, where the subfamily is monoamine oxidase.
(§2) Binding assays used specific radioligands (tritiated, iodinated) with non-radioactive competitive displacement ligands in agonist or antagonist protocols (as indicated) and various reference compounds and inhibitors to titrate specific binding to receptors and transporters. Most enzyme assays (CYPs, kinases, phosphatases, proteases, HDACs) used recombinant protein and specific substrates (fluorescence mostly, some colorimetric and radioactive) and inhibitors, followed by a biochemical separation of substrate and product. All assays for the biochemical HTS were initially run in duplicate at a single concentration (10 uM for CYP450 assays and 25 uM for all others). […] Each assay was run with positive and negative controls, and concurrent controls on every plate. The follow-up (secondary) screen tested active chemical-pairs in concentration series, as well as a few additional assays not tested in the primary screen, some selected negative inactives, and several cases re-run in the concentration series for confirmatory purposes.
With `CNC(=O)Oc1cccc(N=CN(C)C)c1` the outcome was “inactive”. With `Oc1ccc(Cl)cc1Cc1ccccc1` the AC50 was 38.2 µM (active) and the outcome was “inactive”. `Oc1cc(Cl)ccc1Oc1ccc(Cl)cc1Cl` was tested, and the outcome was “inactive”.

Each compound was assayed against rat Monoamine Oxidase, MAO-B, Central (MAOBC), Maob (gene 25750) (UniProt P19643) (assay: NVS_ENZ_rMAOBC: NovaScreen (NVS) Enzymatic Assay for rat Monoamine Oxidase, MAO-B, Central (MAOBC) (AID 2283238)).
Chain of rat Monoamine Oxidase, MAO-B, Central (MAOBC), Maob (gene 25750) (P19643 whole entry, looked up): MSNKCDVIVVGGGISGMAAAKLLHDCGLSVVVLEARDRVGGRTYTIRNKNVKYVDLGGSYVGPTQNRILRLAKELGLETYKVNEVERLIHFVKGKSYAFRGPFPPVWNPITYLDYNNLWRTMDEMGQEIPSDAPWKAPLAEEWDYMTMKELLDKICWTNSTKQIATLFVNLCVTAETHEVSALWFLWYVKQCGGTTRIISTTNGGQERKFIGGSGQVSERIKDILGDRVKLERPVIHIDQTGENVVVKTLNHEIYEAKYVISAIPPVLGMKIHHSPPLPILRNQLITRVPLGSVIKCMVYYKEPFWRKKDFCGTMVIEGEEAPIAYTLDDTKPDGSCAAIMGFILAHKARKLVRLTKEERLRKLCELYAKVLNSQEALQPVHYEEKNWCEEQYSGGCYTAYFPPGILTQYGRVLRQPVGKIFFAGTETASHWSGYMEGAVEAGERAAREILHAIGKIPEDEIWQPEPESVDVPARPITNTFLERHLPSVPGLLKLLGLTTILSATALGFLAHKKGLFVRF
Method: as §1, with “NVS_ENZ_rMAOBC” for “NVS_ENZ_rMAOAP”, “brain” for “liver mitochondrial membranes”, “plate.NVS_ENZ_rMAOBC” for “plate.NVS_ENZ_rMAOAP”, “NVS_ENZ_rMAOBC,” for “NVS_ENZ_rMAOAP,”, “Maob.” for “Maoa.”
Binding assays used specific radioligands (tritiated, iodinated) with non-radioactive competitive displacement ligands in agonist or antagonist protocols (as indicated) and various reference compounds and inhibitors to titrate specific binding to receptors and transporters. Most enzyme assays (CYPs, kinases, phosphatases, proteases, HDACs) used recombinant protein and specific substrates (fluorescence mostly, some colorimetric and radioactive) and inhibitors, followed by a biochemical separation of substrate and product. All assays for the biochemical HTS were initially run in duplicate at a single concentration (10 uM for CYP450 assays and 25 uM for all others). Assay-chemical combinations meeting a pre-defined threshold (e.g., 30% inhibition and other criteria defined below) were then run in singleton concentration-response format with maximum concentration of 20 uM for CYPs and 50 uM for all others. Each assay was run with positive and negative controls, and concurrent controls on every plate. The follow-up (secondary) screen tested active chemical-pairs in concentration series, as well as a few additional assays not tested in the primary screen, some selected negative inactives, and several cases re-run in the concentration series for confirmatory purposes.
For `CC(C)OC(=O)Nc1cccc(Cl)c1`, the outcome was “inactive”. In the case of `C#CCN1C(=O)COc2cc(F)c(N3C(=O)C4=C(CCCC4)C3=O)cc21`, the AC50 is reported as 25 µM (active). With `COP(=S)(OC)Oc1ccc([N+](=O)[O-])cc1` the outcome was “inactive”. With `COC(=O)c1ccccc1S(=O)(=O)NC(=O)N(C)c1nc(C)nc(OC)n1` the outcome was “inactive”.

What follows are compounds tested against sheep Cyclooxygenase-1 (Cox1), PTGS1 (gene 443551) (UniProt P05979) (assay: NVS_ENZ_oCOX1: NovaScreen (NVS) Enzymatic Assay for sheep Cyclooxygenase-1 (Cox1) (AID 2283239);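 note: actives reduce cyclooxygenase activity so potencies are for inhibitors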).
Chain of sheep Cyclooxygenase-1 (Cox1), PTGS1 (gene 443551) (P05979 whole entry, looked up): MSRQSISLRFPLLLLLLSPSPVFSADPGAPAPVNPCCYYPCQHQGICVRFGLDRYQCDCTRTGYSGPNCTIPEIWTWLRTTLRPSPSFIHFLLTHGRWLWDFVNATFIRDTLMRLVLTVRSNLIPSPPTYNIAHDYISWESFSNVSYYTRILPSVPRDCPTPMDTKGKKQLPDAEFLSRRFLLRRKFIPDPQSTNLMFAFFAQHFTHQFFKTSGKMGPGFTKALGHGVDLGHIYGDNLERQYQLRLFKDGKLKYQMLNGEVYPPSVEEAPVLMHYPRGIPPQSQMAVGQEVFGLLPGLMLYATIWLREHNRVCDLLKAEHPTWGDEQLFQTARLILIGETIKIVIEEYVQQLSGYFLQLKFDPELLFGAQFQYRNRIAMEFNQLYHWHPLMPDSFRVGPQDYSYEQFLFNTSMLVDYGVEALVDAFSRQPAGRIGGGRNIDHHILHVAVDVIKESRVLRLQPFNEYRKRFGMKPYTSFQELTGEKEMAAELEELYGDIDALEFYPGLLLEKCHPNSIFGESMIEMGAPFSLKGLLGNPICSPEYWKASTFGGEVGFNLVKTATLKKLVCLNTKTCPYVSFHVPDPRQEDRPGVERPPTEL
Method: NVS_ENZ_oCOX1 is a biochemical, single-readout assay that uses extracted gene-proteins from Ovine seminal vesicles in a tissue-based cell-free assay. Measurements were taken 0.66 hour after chemical dosing in a 96-well plate.NVS_ENZ_oCOX1 is one of one assay component(s) measured or calculated from the NVS_ENZ_oCOX1 assay. It is designed to make measurements of enzyme activity, a form of enzyme reporter, as detected with absorbance signals by Colorimetric technology.Data from the assay component NVS_ENZ_oCOX1 was analyzed into 1 assay endpoint. This assay endpoint, NVS_ENZ_oCOX1, was analyzed in the positive analysis fitting direction relative to DMSO as the negative control and baseline of activity. Using a type of enzyme reporter, loss-of-signal activity can be used to understand changes in the enzymatic activity as they relate to the gene PTGS1. Furthermore, this assay endpoint can be referred to as a primary readout, because this assay has produced multiple assay endpoints where this one serves a enzymatic activity function. To generalize the intended target to other relatable targets, this assay endpoint is annotated to the oxidoreductase intended target family, where the subfamily is cyclooxygenase.
as §2
In the case of `CCCN(CCC)c1c([N+](=O)[O-])cc(C(F)(F)F)cc1[N+](=O)[O-]`, the AC50 is reported as 12.8 µM (active). With `CC(C)(C)C(O)C(Oc1ccc(Cl)cc1)n1cncn1` (stereo unspecified) the outcome was “inactive”. With `CC1(c2ccc(Oc3ccccc3)cc2)OC(=O)N(Nc2ccccc2)C1=O` (stereo unspecified) the outcome was “inactive”. In the case of `Oc1ccc(Cl)cc1Cc1ccccc1`, the AC50 is reported as 36.2 µM (active) and 38.3 µM (active). In the case of `Oc1cc(Cl)ccc1Oc1ccc(Cl)cc1Cl`, the outcome is reported as “inactive”. `COP(=O)(OC)OC=C(Cl)Cl` was tested, and the outcome was “inactive”. In the case of `C#CCN1C(=O)COc2cc(F)c(N3C(=O)C4=C(CCCC4)C3=O)cc21`, the AC50 is reported as 1.11 µM (active). For `O=S(=O)(O)C(F)(F)C(F)(F)C(F)(F)C(F)(F)C(F)(F)C(F)(F)C(F)(F)C(F)(F)F`, the outcome was “inactive”. For `O=C(O)C(F)(F)C(F)(F)C(F)(F)C(F)(F)C(F)(F)C(F)(F)C(F)(F)F`, the outcome was “inactive”.
